Where “and” joins values, the source holds several entries; their conditions need not be identical. Identical values can stand only once. Records with an inconclusive call do not appear. A call without a number means that no potency is given here. A number with no mark means an inactive call. Calls of active or inactive are those of the source. Unless noted, the call rests on the fitted dose curve; in most records, active means well fitted curve in the direction sought with a large enough effect in the repeat runs; inconclusive means weak or mixed curves; inactive means no such curve, though single readings can be large; an effect the other way counts as inactive or inconclusive.
Experiments:
[1] = qHTS assay to identify aromatase inhibitors - cell viability counter screen (AID 743084);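 further: cells stimulated with testosterone during compound exposure; nearly all actives have a fitted effect of over 55% in size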; further: potency means the concentration at half of the fitted maximal effect
[2] = target: Aryl hydrocarbon receptor (Homo sapiens) (UniProt P35869); experiment: qHTS assay to identify small molecule that activate the aryl hydrocarbon receptor (AhR) signaling pathway (AID 743085); further: nearly all actives have a fitted effect of over 15% in size; further: potency means the concentration at half of the fitted maximal effect;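 on activation: HG2L7.5c1 human HepG2 liver cells with stably integrated DRE-driven firefly reporter; series mostly up to about 70 µM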
Chain of Aryl hydrocarbon receptor (Homo sapiens) (P35869 whole entry, looked up): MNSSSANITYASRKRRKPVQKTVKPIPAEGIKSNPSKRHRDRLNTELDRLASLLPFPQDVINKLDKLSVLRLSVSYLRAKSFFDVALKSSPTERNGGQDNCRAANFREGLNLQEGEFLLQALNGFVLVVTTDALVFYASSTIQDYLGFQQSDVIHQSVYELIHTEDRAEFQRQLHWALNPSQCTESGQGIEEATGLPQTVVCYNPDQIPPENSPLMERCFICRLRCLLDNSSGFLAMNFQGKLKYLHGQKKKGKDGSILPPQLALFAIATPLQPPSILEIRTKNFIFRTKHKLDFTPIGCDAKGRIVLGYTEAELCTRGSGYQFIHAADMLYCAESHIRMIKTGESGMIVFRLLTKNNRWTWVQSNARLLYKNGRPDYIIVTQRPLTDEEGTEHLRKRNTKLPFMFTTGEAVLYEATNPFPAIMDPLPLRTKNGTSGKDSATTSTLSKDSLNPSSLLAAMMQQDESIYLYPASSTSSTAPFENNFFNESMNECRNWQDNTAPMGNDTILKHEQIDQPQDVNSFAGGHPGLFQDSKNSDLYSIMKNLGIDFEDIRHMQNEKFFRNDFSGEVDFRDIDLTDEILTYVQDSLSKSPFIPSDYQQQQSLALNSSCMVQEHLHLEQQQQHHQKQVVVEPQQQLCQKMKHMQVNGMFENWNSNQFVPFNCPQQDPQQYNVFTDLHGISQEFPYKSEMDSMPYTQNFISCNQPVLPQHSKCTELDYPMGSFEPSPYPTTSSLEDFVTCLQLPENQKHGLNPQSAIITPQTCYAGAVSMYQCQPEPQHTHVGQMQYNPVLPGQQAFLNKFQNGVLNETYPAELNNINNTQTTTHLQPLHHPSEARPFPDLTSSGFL
How it was run: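 24 h compound exposure, 37C, HepG2-derived HG2L7.5c1 cells with DRE-responsive luciferase. Readouts: fluorescence viability, then luminescence at room temperature after 30 min.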

[3] = qHTS assay to identify small molecule that activate the aryl hydrocarbon receptor (AhR) signaling pathway - cell viability counter screen (AID 743086); further: nearly all actives have a fitted effect of over 45% in size; further: potency means the concentration at half of the fitted maximal effect
How it was run: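 HepG2-AhR-luc (HG2L7.5c1) cells, 4000/well, were preincubated 5 h at 37C, exposed to compound in qHTS format for 24 hr at 37C, then given CellTiter-Fluor for 30 min; viability was read as fluorescence in the reporter wells.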

[4] = target: Peroxisome proliferator-activated receptor gamma (Homo sapiens) (UniProt P37231); experiment: qHTS assay to identify small molecule agonists of the peroxisome proliferator-activated receptor gamma (PPARg) signaling pathway (AID 743094; active means well fitted activation curve with a large enough effect in the signal ratio in the repeat runs, not every such curve was filed as active; the % refers to the signal ratio)
Chain of Peroxisome proliferator-activated receptor gamma (Homo sapiens) (P37231 whole entry, looked up): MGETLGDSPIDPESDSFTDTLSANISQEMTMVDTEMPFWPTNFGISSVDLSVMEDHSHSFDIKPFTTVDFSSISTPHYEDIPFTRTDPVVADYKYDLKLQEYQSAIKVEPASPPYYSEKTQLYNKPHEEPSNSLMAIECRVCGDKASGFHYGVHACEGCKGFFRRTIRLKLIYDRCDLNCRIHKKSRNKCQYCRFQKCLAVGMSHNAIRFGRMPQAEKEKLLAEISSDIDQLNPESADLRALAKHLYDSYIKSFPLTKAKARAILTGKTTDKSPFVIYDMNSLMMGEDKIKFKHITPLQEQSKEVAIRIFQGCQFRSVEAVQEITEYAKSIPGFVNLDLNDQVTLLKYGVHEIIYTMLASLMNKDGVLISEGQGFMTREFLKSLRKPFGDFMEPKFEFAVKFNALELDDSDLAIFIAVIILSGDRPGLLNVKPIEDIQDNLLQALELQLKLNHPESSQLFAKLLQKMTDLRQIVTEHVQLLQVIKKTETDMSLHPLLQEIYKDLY
How it was run: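 Agonism was assessed in a beta-lactamase reporter system, HEK293H cells with a stably integrated UAS-bla construct under PPARg control; the 17 h treatment at 37C preceded a 1 h room-temperature FRET substrate read.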

[5] = qHTS assay to identify small molecule antagonists of the peroxisome proliferator-activated receptor gamma (PPARg) signaling pathway - cell viability counter screen (AID 743194); further: nearly all actives have a fitted effect of over 55% in size; further: potency means the concentration at half of the fitted maximal effect
How it was run: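 PPARg-UAS-bla HEK293H cells were plated, rested 5 h at 37 C, then treated with compounds plus rosiglitazone (50 nM final) for 17 h at 37 C; viability was then read by CellTiter-Glo luminescence after 30 min at room temperature.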

[6] = qHTS assay for small molecule agonists of the antioxidant response element (ARE) signaling pathway - cell viability counter screen (AID 743203; calls by dose curve; further: nearly all actives have a fitted effect of over 55% in size; further: potency means the concentration at half of the fitted maximal effect)
How it was run: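 ATP content via CellTiter-Glo luminescence served as the viability measure. Cells: ARE-bla HepG2, 2,000 per well. Exposure: 16 hrs, 37C/5% CO2.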

[7] = qHTS assay for small molecule activators of the heat shock response signaling pathway - cell viability counter screen (AID 743209); further: nearly all actives have a fitted effect of over 50% in size
How it was run: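 Compounds dissolved in DMSO were added to overnight-plated HSE-bla HeLa cells and left 5 h at 37 C. Cell viability was quantified by luminescence using CellTiter-Glo.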

[8] = qHTS assay for small molecule activators of the heat shock response signaling pathway (AID 743210; active means well fitted activation curve with a large enough effect in the signal ratio in the repeat runs, with a control signal flat, not every such curve was filed as active; the % refers to the signal ratio; further: series mostly up to about 63 µM)
How it was run: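 Heat shock element–beta-lactamase HeLa reporter cells; qHTS with compounds for 5 h at 37 C; detection by FRET substrate fluorescence after 2.5 h at RT.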

[9] = qHTS assay for small molecule agonists of the antioxidant response element (ARE) signaling pathway (AID 743202; active means well fitted activation curve with a large enough effect in the signal ratio in the repeat runs, not every such curve was filed as active; the % refers to the signal ratio; further: potency means the concentration at half of the fitted maximal effect)
How it was run: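 Following a 16 h, 37 C exposure of reporter HepG2 cells (ARE-driven beta-lactamase, 2,000 cells/well) to compounds, FRET substrate was applied for 2 h at room temperature and fluorescence intensity recorded.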

[10] = target: Peroxisome proliferator-activated receptor gamma (Homo sapiens) (UniProt P37231); experiment: qHTS assay to identify small molecule antagonists of the peroxisome proliferator-activated receptor gamma (PPARg) signaling pathway (AID 743191; calls by dose curve; further: series mostly up to about 63 µM; nearly all actives have a fitted effect of over 30% in size)
How it was run: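 GeneBLAzer PPARg UAS-bla HEK293H cells carrying a UAS-driven beta-lactamase reporter were plated at 3000 cells/well, preincubated 5 h at 37C, then given compound for 17 h at 37C; LiveBLAzer B/G FRET substrate was read after 1 h at room temperature.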

SMILES	Potency [1]	Potency [2]	Potency [3]	Potency [4]	Potency [5]	Potency [6]	outcome [7]	outcome [8]	Potency [9]	Potency [10]
O=C(Nc1ccc2c(c1)Cc1ccccc1-2)C(F)(F)F	inactive	61.1 µM (active)	inactive	inactive	inactive	inactive	inactive	inactive		
Nc1nc(Cl)nc2c1ncn2[C@H]1C[C@H](O)[C@@H](CO)O1	inactive	inactive	inactive		inactive	inactive	inactive	inactive	inactive	
O=C(O)c1ccccc1-n1cc(C(=O)O)c(=O)c2cc(Nc3c(F)cc(F)cc3Cl)c(Cl)cc21	inactive	inactive	inactive				inactive	inactive	inactive	inactive
O=C(O)c1cc(C(=O)O)c(C(=O)O)cc1C(=O)O	inactive	inactive	inactive		inactive	inactive	inactive	inactive		
CCCC1CCCC(=O)O1 (stereo unspecified)	inactive	inactive	inactive		inactive	inactive	inactive	inactive	inactive	inactive
Clc1nc2ccccc2nc1Cl	inactive	inactive	inactive		inactive	inactive	inactive		inactive	
CCCCCCCCCCCCCCCCC(=O)O	inactive	inactive	inactive		inactive		inactive	inactive	inactive	inactive
CCCCCO	inactive	inactive	inactive		inactive		inactive	inactive	inactive	
CCCN(C1CCN(C(=O)C2CCNCC2)CC1)[C@@H]1CCc2ccc(OC)cc2C1	inactive	inactive	inactive		inactive		inactive	inactive		inactive
CC(O)C(C)O (stereo unspecified)	inactive	inactive	inactive		inactive		inactive	inactive	inactive	inactive
CCCCOC(=O)CC#N	inactive	inactive	inactive		inactive	inactive	inactive			inactive
O=C(NC1CCN(CCc2c[nH]c3ccccc23)CC1)c1ccccc1	inactive	29.8 µM (active)	inactive		inactive	inactive	inactive	inactive		
Cc1cc(C)c(C)c(O)c1	inactive	inactive	inactive		inactive	inactive	inactive	inactive		inactive
Cc1ccc(S(=O)(=O)NC(=O)NC2CCCC2)cc1	inactive	inactive	inactive				inactive	inactive	inactive	inactive
C[C@]12CCC(=O)C=C1[C@@H]1C[C@@H]1[C@H]1[C@@H]3[C@@H]4C[C@@H]4[C@@]4(CCC(=O)O4)[C@@]3(C)CC[C@@H]12	inactive	inactive	inactive		inactive	inactive	inactive	inactive		
CC(=O)Nc1ccn(C2COC(COC(=O)c3ccccc3)O2)c(=O)n1 (stereo unspecified)	inactive	inactive	inactive		inactive		inactive	inactive	inactive	

SMILES	Potency [1]	Potency [2]	Potency [3]	Potency [4]	Potency [5]	Potency [6]	outcome [7]	outcome [8]	Potency [9]	Potency [10]
O=c1[nH][nH]c2ccccc12	inactive	62.3 µM (active)	inactive		inactive	inactive	inactive	inactive	inactive	
CCC(CC)C(=O)O	inactive	inactive	inactive		inactive	inactive	inactive	inactive	inactive	
CC(=O)S[C@H](C(=O)N[C@H]1Cc2ccccc2[C@H]2CCC[C@@H](C(=O)O)N2C1=O)C(C)C	inactive	inactive	inactive			inactive	inactive	inactive	inactive	
CCOCCn1c(N2CCCN(C)CC2)nc2ccccc21	inactive	inactive	inactive			inactive	inactive	inactive	inactive	
CC(C)=CCCC(C)C=O (stereo unspecified)	inactive	inactive	inactive				inactive	inactive		inactive
CC(C)C[C@H](NC(=O)[C@H](Cc1ccccc1)NC(=O)c1cnccn1)B(O)O	1.33 µM (active)	inactive	376 nM (active) and 335 nM (active)		84.1 nM (active)	335 nM (active)	inactive		23.7 nM (active)	
O=P(c1ccccc1)(c1ccccc1)c1ccccc1	inactive	inactive	inactive		inactive		inactive	inactive		inactive
CS(C)=O	inactive	inactive	inactive		inactive	inactive	inactive			
C=CC(=O)OCCCCCCCCCC	inactive	inactive	inactive		inactive		inactive	inactive	inactive	inactive
CC1=C(C)C(=O)C(C(CCCCCC(=O)O)c2ccccc2)=C(C)C1=O (stereo unspecified)	inactive	inactive	inactive		inactive	inactive	inactive	inactive		inactive
Oc1ccc(CCNCCCCCCNCCc2ccccc2)cc1O	inactive	inactive	inactive		inactive	inactive	inactive		inactive	
CC1(C)C(=O)NC(=O)N1CO	inactive	inactive	inactive		inactive	inactive	inactive	inactive	inactive	inactive
O=C(Cl)c1ccc(F)c(Cl)c1	inactive	inactive	inactive		inactive	inactive	inactive	inactive	inactive	
COc1cc(C)c(Cc2cnc(N)nc2N)cc1OC	inactive	inactive	inactive		inactive	inactive	inactive	inactive	inactive	
OCC(O)c1ccccc1 (stereo unspecified)	inactive	inactive	inactive		inactive	inactive	inactive	inactive	inactive	

From PubChem BioAssay (Tox21)
